Screens as filed in PubChem.
CCHFV vOTU inh = CCHFV vOTU protease inhibition. Pep-AMC fluorescence. inhibition, % at 11.5 µM. 370,000 tested, 0.55% active. AID 651958
SARS 3CLpro inh = SARS-CoV 3CLpro protease inhibition | 290,000 tested, 0.14% active | inhibition, % at 6 µM | AID 1706 | recombinant SARS-CoV 3CLpro, quenched FRET peptide cleavage; in the data active means inhibition above about 12%
GDH-TPI counter = GDH-TPI coupled enzyme inhibition counter-screen | 360,000 tested, 1.2% active | inhibition, % at 4.8 µM | GDH-TPI coupled enzyme counterscreen, NADH absorbance
RecA intein inh = blocks M. tuberculosis RecA intein splicing; cell-free RecA intein splicing, fluorescence; 290,000 tested, 0.75% active; inhibition, % (no concentration beside the values); P9WHJ3; in the data active means inhibition above about 30%; inconclusive means no clear call, values can overlap the other calls
Mtb FBA inh = Mtb fructose-bisphosphate aldolase inhibition; inhibition, % at 1 µM; purified M. tuberculosis FBA, fluorescence read-out; 360,000 tested, 2.3% active; P9WQA3; in the data active means inhibition above about 27%
Target sequence (P9WQA3 whole entry, looked up): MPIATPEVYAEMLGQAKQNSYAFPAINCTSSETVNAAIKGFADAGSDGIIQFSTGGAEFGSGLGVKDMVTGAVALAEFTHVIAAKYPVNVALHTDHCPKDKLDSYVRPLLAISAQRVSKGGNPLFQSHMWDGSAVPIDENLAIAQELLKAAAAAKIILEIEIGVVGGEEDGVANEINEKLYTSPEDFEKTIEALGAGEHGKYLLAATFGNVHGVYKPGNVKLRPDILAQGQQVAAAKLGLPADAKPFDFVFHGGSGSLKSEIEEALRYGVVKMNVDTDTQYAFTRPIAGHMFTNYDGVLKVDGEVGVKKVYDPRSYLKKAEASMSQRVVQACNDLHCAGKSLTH
VHR inh abs = inhibitors of human VHR1 phosphatase (DUSP3); 290,000 tested, 0.52% active; recombinant VHR phosphatase, pNPP absorbance; AID 1654; inhibition, % at 13.3 µM; P51452; in the data active means inhibition above about 50%
GFP chromo cs = counter-screen: blocks GFP chromophore formation; AID 434968; EC50, µM; shares compounds with RecA intein inh; 2,100 tested, 83% active; cell-free GFP chromophore formation, fluorescence; call rule not given here
Large screens that a line does not name were inactive (follow-up assays come after a bar, where shown). Compounds with a hit are over-represented: about 4.7% of the library has one in this group of screens. Unless noted, no stated cut-off is given here; in the data, active means inhibition above about 30%; inactive means the rest.

CC1CC1C(=O)N1CCC(Oc2cccnc2)CC1 (stereo unspecified)	none (no result: SARS 3CLpro inh, GDH-TPI counter, RecA intein inh, Mtb FBA inh, VHR inh abs)
CCN(C(=O)CSc1ncccc1C(=O)Oc1cccc([N+](=O)[O-])c1)c1cccc(C)c1	RecA intein inh 33 | GFP chromo cs inconclusive
COc1ccc(Nc2oc(-c3ccccc3F)nc2C#N)cc1	none
CCCCNC(=O)c1cccc2c(=O)c(C)c(-c3ccccc3)oc12	none
CCOC(=O)c1ccc(CN2Cc3ccccc3C2=O)cc1	none
CCCCc1nnn2c1C1c3cc(Br)ccc3CCN1C(=O)C2 (stereo unspecified)	none (no result: SARS 3CLpro inh, GDH-TPI counter, RecA intein inh, Mtb FBA inh, VHR inh abs)
C#CCOc1ccc(OC)cc1C(c1c(C)[nH][nH]c1=O)c1c(C)[nH][nH]c1=O	RecA intein inh 95 (no result: CCHFV vOTU inh) | GFP chromo cs 0.41
Cc1ccc(C2C(C#N)=C(N)Oc3n[nH]c(-c4cccs4)c32)s1 (stereo unspecified)	RecA intein inh 66.7 | GFP chromo cs 8.81
CN1N=C(C(C)(C)C)CC1=O	RecA intein inh 36 (no result: GDH-TPI counter, Mtb FBA inh) | GFP chromo cs 19
Cc1ccc(S(=O)(=O)NN2CCCCCC2)cc1	none (no result: SARS 3CLpro inh, RecA intein inh, VHR inh abs)
COc1ccc([C@H](C#Cc2ccccc2)CC(=O)O)cc1OC1CCCC1	none (no result: SARS 3CLpro inh, GDH-TPI counter, RecA intein inh, Mtb FBA inh, VHR inh abs)
O=C(N/N=C/c1cc(Br)c(Br)o1)C(O)c1ccccc1 (stereo unspecified)	none
O=c1cc(-c2ccc(F)cc2)[nH][nH]1	RecA intein inh 98 | GFP chromo cs 2.3
N#C/C(=C/c1ccncc1)c1nc2ccccc2s1	RecA intein inh 73.6 | GFP chromo cs 21.6
CC1CCc2c(c3ccccc3n2C(=O)CCl)C1 (stereo unspecified)	RecA intein inh 40.9 | GFP chromo cs 0.694
COc1ccc(-n2nc(C(=O)NCC(=O)NC3CCCCC3)c3ccccc3c2=O)cc1	none
N#CC1=C(N)Oc2n[nH]c(-c3cccs3)c2C1c1ccco1 (stereo unspecified)	RecA intein inh 82.7 | GFP chromo cs 18.4
N#CC1=C(N)Oc2n[nH]c(-c3cccs3)c2C1c1ccsc1 (stereo unspecified)	RecA intein inh 90.5 | GFP chromo cs 5.42
CN(CC(=O)Nc1ccc(F)cc1)C(=O)CN1C(=O)c2ccccc2C1=O	none (no result: SARS 3CLpro inh, RecA intein inh, VHR inh abs)
COc1cc(C(=O)CSc2nnc(-c3ccc(O)cc3)n2CC2CCCO2)ccc1NC(C)=O (stereo unspecified)	RecA intein inh 36.2 | GFP chromo cs inactive
N#Cc1c(-c2ccccc2)nc(SCC(=O)N2c3ccccc3Sc3ccccc32)[nH]c1=O	CCHFV vOTU inh 32.6, RecA intein inh 44.2 | GFP chromo cs 10.4
COc1ccc(N(C(=O)CCl)C(C(=O)NC2CCCCC2)c2cccnc2)cc1 (stereo unspecified)	SARS 3CLpro inh 21.2, RecA intein inh 75.1 | GFP chromo cs 11
O=C(NC1CCCCC1)C(c1cccnc1)N(C(=O)CCl)c1ccc(F)cc1 (stereo unspecified)	RecA intein inh 73.2 | GFP chromo cs 11.5
O=c1cc(C2CCNCC2)[nH][nH]1	RecA intein inh 86.6 | GFP chromo cs 5.39
Oc1ccc(O)c(Cc2nc3ccccc3s2)c1	RecA intein inh 31 | GFP chromo cs inactive
Cc1ccc(NC(=O)CCOc2ccccc2C)cc1F	none
CCSC1(SCC)N=C(N)C2(C#N)C(c3ccc(F)cc3)C12C#N (stereo unspecified)	RecA intein inh 50 | GFP chromo cs 38
COc1ccc2nc3cc(Cl)ccc3c(Nc3cc(C(C)C)c(O)cc3C)c2c1	RecA intein inh 73.5 | GFP chromo cs 0.754
O=C(NCC1CCCO1)C(=O)N/N=C/c1cc(Cl)ccc1O (stereo unspecified)	none
O=C(N/N=C/C(Cl)=C/c1ccccc1)c1ccccc1F	none
COc1ccc(CC2=CC(=O)c3ccccc3C2=O)cc1	RecA intein inh 77.1 | GFP chromo cs 8.48
